Our source for the cytotoxicity call values is the antibiotic and cytotoxicity screens of Wong et al. (2023).

Hit rate of the full screen: of about 39,000 compounds, about 3,300 (8.5%) were called active. The sample holds actives, similar compounds and a random draw of the others, so the mix is not that of the screen.

The subject of the test is HepG2. The test can be described thus: cytotoxicity call (relative viability < 0.9). The settings on record: 10 µM.
Consider `COc1cccc(C(=O)Nc2ccc3c(c2)C(=O)N(C)[C@H]2CC[C@H](CC(=O)NCC(F)(F)F)O[C@H]2CO3)c1`, for which the cytotoxicity call is “inactive”. Consider `CC(C)NC(=O)Nc1ccc2c(c1)C(=O)N([C@@H](C)CO)C[C@H](C)[C@H](CN(C)Cc1ccc(C(F)(F)F)cc1)OCCCC[C@@H](C)O2`, for which the cytotoxicity call was “active”. The result for `COc1ccc(C#Cc2ccc([C@@H]3[C@H](CO)N4CCCCN(S(=O)(=O)c5cn(C)cn5)C[C@@H]34)cc2)cc1` reads “active”; that for `NC(=O)NCCC[C@H](N)C(=O)O`, “inactive”. Consider `C/C=C/c1ccc2c(c1)O[C@H](CN(C)Cc1ccc(C(=O)O)cc1)[C@@H](C)CN([C@@H](C)CO)S2(=O)=O`, for which the cytotoxicity call was “inactive”. The value for `NC(=O)NCC#Cc1ccc2c(c1)[C@]1(C(=O)N2)[C@H](C(=O)N2CCN(c3ncccn3)CC2)[C@H]2C(=O)O[C@H](c3ccccc3)[C@H](c3ccccc3)N2[C@@H]1c1ccccc1OCCO` was “inactive”. For the compound `Cc1ccc(S(=O)(=O)N(C)C[C@@H]2OCCCC[C@@H](C)Oc3ccc(NC(=O)Nc4ccc(F)cc4)cc3C(=O)N([C@H](C)CO)C[C@H]2C)cc1`, the cytotoxicity call is “active”.

As to `C[C@H](CO)N1C[C@H](C)[C@H](CN(C)C(=O)CN(C)C)Oc2cc(C#CCC3CCCC3)ccc2S1(=O)=O`, the cytotoxicity call is “inactive”. As to `C[C@H](CO)N1C[C@H](C)[C@H](CN(C)Cc2ccccc2)Oc2ccc(NC(=O)CCCCCC(=O)Nc3ccccc3N)cc2C1=O`, the cytotoxicity call was “inactive”. `CC(=O)N[C@@H](CC(C)C)C(=O)O` [listing 1 of 2 here]: the cytotoxicity call is “inactive”. The result for `C[C@H](CO)N1C[C@H](C)[C@H](CN(C)Cc2ccc(Oc3ccccc3)cc2)Oc2ccc(NC(=O)Nc3ccc(F)cc3)cc2C1=O` reads “active”; that for `CC(=O)N[C@@H](CC(C)C)C(=O)O` [listing 2 of 2 here], “inactive”; that for `C[C@@H]1CCCCO[C@H](CN(C)Cc2ccc3c(c2)OCO3)[C@H](C)CN([C@@H](C)CO)C(=O)c2cc(NC(=O)Nc3ccccc3)ccc2O1`, “inactive”. For the compound `C[C@@H]1CN([C@@H](C)CO)C(=O)Cc2cc(NS(=O)(=O)c3ccc(Cl)cc3)ccc2O[C@@H]1CN(C)Cc1ccc(-c2ccccc2)cc1`, the cytotoxicity call was “inactive”. The result for `C[C@@H]1CCCCO[C@H](CN(C)CC2CC2)[C@@H](C)CN([C@H](C)CO)C(=O)c2cc(NC(=O)Nc3cccc4ccccc34)ccc2O1` reads “inactive”; that for `C[C@@H]1CN([C@@H](C)CO)C(=O)c2cc(NC(=O)Nc3ccc(F)cc3)ccc2O[C@H]1CN(C)Cc1ccc(C(F)(F)F)cc1`, “active”; that for `C[C@H](CO)N1C[C@H](C)[C@H](CN(C)Cc2ccc(-c3ccccc3)cc2)Oc2c(NS(=O)(=O)c3ccc(Cl)cc3)cccc2C1=O`, “inactive”. For `C[C@@H]1CN([C@H](C)CO)C(=O)c2cc(NC(=O)CCC(F)(F)F)ccc2O[C@@H]1CN(C)Cc1ccc(-c2ccccc2)cc1`, the cytotoxicity call is “inactive”.

With `COc1ccc(-c2oc3cc(OC)c(OC)c(OC)c3c(=O)c2OC)cc1OC`, the cytotoxicity call was “active”. For `C[C@@H]1CCCCO[C@@H](CN(C)CC2CCCCC2)[C@H](C)CN([C@H](C)CO)C(=O)c2cc(NC(=O)C3CCCCC3)ccc2O1`, the cytotoxicity call was “inactive”. In the case of `COc1ccc(CN(C)C[C@H]2Oc3c(NC(=O)c4ccc(-c5nccs5)cc4)cccc3C(=O)N([C@H](C)CO)C[C@@H]2C)cc1`, the cytotoxicity call was “inactive”.

For `C[C@@H]1CN([C@H](C)CO)C(=O)c2cc(NS(=O)(=O)c3ccc(F)cc3)ccc2O[C@@H]1CN(C)Cc1ccncc1`, the cytotoxicity call was “inactive”. Turning to `C[C@@H]1CN([C@@H](C)CO)C(=O)c2c(c3ccccc3n2C)-c2ccccc2CO[C@H]1CN(C)Cc1ccc(Oc2ccccc2)cc1`, the cytotoxicity call was “inactive”. The value for `C[C@H]1CN([C@@H](C)CO)C(=O)c2c(c3ccccc3n2C)-c2ccccc2CO[C@H]1CN(C)Cc1ccccc1` was “inactive”; that for `C[C@H]1CN([C@@H](C)CO)C(=O)c2cc(NC(=O)Nc3ccc(C(F)(F)F)cc3)ccc2O[C@H]1CN(C)Cc1ccccc1` was “active”. The result for `N=C(CN1CCCCC1)NO` reads “inactive”. The value for `C[C@@H]1CN([C@@H](C)CO)S(=O)(=O)c2ccc(Br)cc2O[C@H]1CN(C)C(=O)c1ccccc1F` was “inactive”; that for `CO[C@H]1CN(C)C(=O)c2ccc(NS(=O)(=O)CC(F)(F)F)cc2OC[C@H](C)N(C(=O)NC(C)C)C[C@@H]1C` was “inactive”. For the compound `C[C@@H]1CN([C@@H](C)CO)C(=O)c2cc(NC(=O)Nc3ccc(F)cc3)ccc2O[C@@H](C)CCCCO[C@H]1CN(C)CC1CC1`, the cytotoxicity call was “inactive”. The result for `C[C@@H]1CCCCO[C@H](CN(C)CC2CC2)[C@@H](C)CN([C@H](C)CO)C(=O)c2cc(NC(=O)Nc3ccc(F)cc3)ccc2O1` reads “inactive”; that for `COc1ccc([Si](C)(C)[C@H]2[C@H](CC(=O)N(CCO)Cc3ccccc3)O[C@@]3(C(=O)N(Cc4cccc(N5CCC5=O)c4)c4ccccc43)[C@@H]2C)cc1`, “inactive”; that for `COc1ccc(CN(C)C[C@H]2OCCCC[C@H](C)Oc3ccc(NS(=O)(=O)c4ccc(Cl)cc4)cc3C(=O)N([C@H](C)CO)C[C@H]2C)cc1`, “inactive”.

For the compound `C[C@H]1CN([C@@H](C)CO)C(=O)Cc2cc(NS(=O)(=O)c3ccc(F)cc3)ccc2O[C@@H]1CN(C)S(=O)(=O)c1ccccc1`, the cytotoxicity call was “inactive”.

Take `C[C@H](CO)N1C[C@H](C)[C@H](CN(C)C(=O)Nc2ccc(C(F)(F)F)cc2)Oc2c(NC(=O)C3CCCCC3)cccc2C1=O`: the cytotoxicity call was “active”. Regarding `O=C(C[C@H]1C[C@@H]2c3cc(NC(=O)c4ccc5c(c4)OCO5)ccc3O[C@@H]2[C@H](CO)O1)NCc1cccnc1`, the cytotoxicity call is “inactive”.

Take `C[C@H](CO)N1C[C@H](C)[C@H](CN(C)Cc2ccc(C(F)(F)F)cc2)Oc2c(NC(=O)NC3CCCCC3)cccc2C1=O`: the cytotoxicity call was “inactive”. The value for `CCCC#Cc1ccc2c(c1)O[C@@H](CN(C)S(=O)(=O)c1cccc(F)c1)[C@H](C)CN([C@H](C)CO)S2(=O)=O` was “inactive”; that for `C[C@@H]1CN([C@H](C)CO)C(=O)c2cc(NS(=O)(=O)c3ccc(Cl)cc3)ccc2O[C@@H](C)CCCCO[C@H]1CN(C)Cc1ccc(Cl)c(Cl)c1` was “active”; that for `C[C@@H]1CCCCO[C@H](CN(C)C(=O)Nc2ccccc2)[C@@H](C)CN([C@@H](C)CO)C(=O)c2cc(NS(=O)(=O)c3cccs3)ccc2O1` was “active”. The result for `CC(C)NC(=O)Nc1ccc2c(c1)C(=O)N([C@@H](C)CO)C[C@H](C)[C@@H](CN(C)Cc1ccc(-c3ccccc3)cc1)O2` reads “inactive”; that for `COCC(=O)N1CC[C@]2(CC1)CN([C@@H](CO)c1c2c2ccc(cc2n1C)OC)C(=O)Cc1ccccc1`, “inactive”. The result for `NC(=O)[C@@H]1[C@H]2C(=O)O[C@H](c3ccccc3)[C@H](c3ccccc3)N2[C@H](c2ccc(OCCO)cc2)[C@@]12C(=O)Nc1ccc(C#CC3=CCCCC3)cc12` reads “inactive”; that for `COc1ccc(NC(=O)Nc2ccc3c(c2)CC(=O)N([C@H](C)CO)C[C@H](C)[C@H](CN(C)CC2CCCCC2)O3)cc1`, “inactive”. On to `C[C@@H]1CN([C@@H](C)CO)S(=O)(=O)c2ccc(-c3cccc(C(=O)N(C)C)c3)cc2O[C@@H]1CN(C)C(=O)Cc1ccccn1`, for which the cytotoxicity call was “inactive”. The value for `COCCCNC(=O)C[C@H]1SC(=N)NC1=O` was “inactive”.

As for `C[C@@H]1CN([C@H](C)CO)C(=O)Cc2cc(NC(=O)Cn3cnnn3)ccc2O[C@@H]1CN(C)S(=O)(=O)c1cn(C)cn1`, the cytotoxicity call is “inactive”. The value for `C[C@@H]1CCCCO[C@@H](CN(C)S(=O)(=O)c2cccs2)[C@H](C)CN([C@H](C)CO)C(=O)c2cc(NC(=O)Cc3ccccc3)ccc2O1` was “active”; that for `C[C@H]1CN([C@@H](C)CO)C(=O)c2cccc(NC(=O)Nc3ccc(F)cc3)c2O[C@@H]1CN(C)Cc1ccc(C(=O)Nc2ccccc2N)cc1` was “inactive”; that for `C[C@@H]1CN([C@@H](C)CO)C(=O)Cc2cc(NC(=O)NC3CCCCC3)ccc2O[C@H]1CN(C)Cc1ccc(Oc2ccccc2)cc1` was “inactive”. Regarding `C[C@H](CO)N1C[C@H](C)[C@@H](CN(C)C(=O)Nc2cccc3ccccc23)Oc2ccc(NC(=O)Nc3ccccc3)cc2C1=O`, the cytotoxicity call was “inactive”. The result for `COc1ccc(NC(=O)Nc2ccc3c(c2)C(=O)N([C@H](C)CO)C[C@@H](C)[C@H](CN(C)C(=O)Nc2ccc4c(c2)OCO4)OCCCC[C@@H](C)O3)cc1` reads “inactive”. The value for `C[C@@H]1CCCCO[C@@H](CN(C)CC2CC2)[C@H](C)CN([C@H](C)CO)C(=O)c2cc(NC(=O)CCC(F)(F)F)ccc2O1` was “inactive”. `C[C@H](CO)N1C[C@H](C)[C@@H](CN(C)Cc2ccc(-c3ccccc3)cc2)Oc2ccc(NC(=O)Cc3cn(C)c4ccccc34)cc2CC1=O`: the cytotoxicity call was “inactive”.

On to `CO[C@@H]1[C@@H](O[C@@H]2O[C@H](C)[C@@H](O[C@H]3C[C@@](C)(O)[C@@H](O)[C@H](C)O3)[C@H](N(C)C)[C@H]2O)[C@@H](CC=O)C[C@@H](C)[C@@H](O[C@H]2CC[C@H](N(C)C)[C@@H](C)O2)/C=C/C=C/CC(C)OC(=O)C[C@H]1OC(C)=O` (stereo partly drawn), for which the cytotoxicity call was “inactive”. As to `CCOc1ccccc1OCCNC(C)Cc1ccc(OC)c(S(N)(=O)=O)c1.Cl` (stereo not drawn), the cytotoxicity call was “inactive”. Consider `CCOC(=O)CN(C#N)c1nc(C)cc(C)n1`, for which the cytotoxicity call was “inactive”. For `COc1ccc(S(=O)(=O)N(C)C[C@H]2Oc3ccc(NC(=O)NC(C)C)cc3C(=O)N([C@@H](C)CO)C[C@@H]2C)cc1`, the cytotoxicity call was “inactive”. For `C[C@H](CO)N1C[C@H](C)[C@H](CN(C)Cc2ccccc2)OCc2ccccc2-c2c(n(C)c3ccccc23)C1=O`, the cytotoxicity call was “inactive”. The result for `C[C@@H]1CCCCO[C@H](CN(C)Cc2ccc(Cl)c(Cl)c2)[C@@H](C)CN([C@@H](C)CO)C(=O)c2cc(NC(=O)NC3CCCCC3)ccc2O1` reads “inactive”; that for `C[C@@H]1CCCCO[C@H](CN(C)S(C)(=O)=O)[C@@H](C)CN([C@H](C)CO)C(=O)c2cc(NC(=O)c3ccncc3)ccc2O1`, “inactive”; that for `CCCOc1c(-c2ccc3ccccc3n2)cnc2ccccc12`, “active”. The value for `CCCNC(=O)N[C@H]1C=C[C@@H](CC(=O)N2CCN(C)CC2)O[C@@H]1CO` was “inactive”; that for `CCCNC(=O)N[C@@H]1C=C[C@H](CC(=O)N2CCN(C)CC2)O[C@@H]1CO` was “inactive”.

For the compound `C[C@@H]1CN([C@H](C)CO)C(=O)c2cccc(NC(=O)Nc3ccc(C(F)(F)F)cc3)c2O[C@@H]1CN(C)CC1CCCCC1`, the cytotoxicity call is “active”. Regarding `C[C@H](CO)N1C[C@H](C)[C@H](CN(C)C(=O)C2CCCCC2)OCCCC[C@H](C)Oc2ccc(NC(=O)CCC(F)(F)F)cc2C1=O`, the cytotoxicity call was “inactive”. The value for `C[C@H](CO)N1C[C@H](C)[C@@H](CN(C)Cc2ccccc2)Oc2c(NC(=O)CCCCCC(=O)Nc3ccccc3N)cccc2C1=O` was “inactive”; that for `C[C@H]1CN([C@@H](C)CO)C(=O)c2cc(NC(=O)c3ccncc3)ccc2O[C@@H]1CN(C)Cc1ccc(Oc2ccccc2)cc1` was “inactive”; that for `C[C@@H]1CN([C@@H](C)CO)C(=O)c2cc(NC(=O)CCN3CCOCC3)ccc2O[C@H]1CN(C)S(C)(=O)=O` was “inactive”.

Consider `NNC(=O)Cc1nc2ccccc2[nH]1`, for which the cytotoxicity call is “inactive”. On to `O=C(c1ccccc1Cl)n1c2ccccc2c2ccccc21`, for which the cytotoxicity call is “active”. The result for `C[C@@H]1CN([C@H](C)CO)C(=O)Cc2cc(NC(=O)Nc3ccc4c(c3)OCO4)ccc2O[C@@H]1CN(C)Cc1ccc(Cl)c(Cl)c1` reads “inactive”; that for `C[C@H](CO)N1C[C@H](C)[C@@H](CN(C)C(=O)CN(C)C)Oc2cc(C#Cc3ccc(F)cc3)ccc2S1(=O)=O`, “inactive”; that for `C[C@H]1CN([C@@H](C)CO)C(=O)c2cccc(NC(=O)c3ccc(-c4nccs4)cc3)c2O[C@H]1CN(C)C(=O)NC1CCCCC1`, “inactive”.
